Assay outcomes from PubChem BioAssay.
Sampled rows, rich in hits. Any-hit rate of the full collection: about 19%.
TDP1 inh: blocks human tyrosyl-DNA phosphodiesterase 1; Q9NUW8; Potency, µM (series often up to 130 µM), for inactives: at the highest dose activity change, negative = inhibition, most hits filed as inhibitors; 350,000 tested, 0.28% active; AID 485290; recombinant TDP1, AlphaScreen DNA substrate cleavage; further: potency means the concentration at half of the fitted maximal effect; on the % scale 0 is the no-effect control and ±100 the full control effect; nearly all actives have a fitted effect of over 40% in size
Target sequence (Q9NUW8 whole entry, looked up): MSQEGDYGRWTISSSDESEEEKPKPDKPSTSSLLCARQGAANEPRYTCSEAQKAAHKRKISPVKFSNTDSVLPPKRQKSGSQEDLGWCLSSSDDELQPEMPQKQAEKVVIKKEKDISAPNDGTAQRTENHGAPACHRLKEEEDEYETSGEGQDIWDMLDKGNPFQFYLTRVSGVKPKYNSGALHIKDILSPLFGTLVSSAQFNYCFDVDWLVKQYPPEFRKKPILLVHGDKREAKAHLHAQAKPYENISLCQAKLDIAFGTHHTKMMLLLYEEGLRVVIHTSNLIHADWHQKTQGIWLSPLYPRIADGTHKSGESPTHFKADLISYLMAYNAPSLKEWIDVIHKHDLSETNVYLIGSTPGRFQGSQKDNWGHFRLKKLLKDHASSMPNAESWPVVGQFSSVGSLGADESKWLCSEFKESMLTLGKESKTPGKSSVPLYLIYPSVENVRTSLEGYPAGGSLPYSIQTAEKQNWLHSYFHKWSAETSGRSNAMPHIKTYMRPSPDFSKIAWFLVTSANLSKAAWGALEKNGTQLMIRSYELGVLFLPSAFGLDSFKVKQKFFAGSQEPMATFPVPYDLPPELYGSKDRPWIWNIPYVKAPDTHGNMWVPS
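Here, a 5' biotin and 3' phosphotyrosine-FITC DNA oligonucleotide reports Tdp1 activity: intact substrate bridges AlphaScreen beads, while cleavage leaves a 3' phosphate and drops signal. All incubations at room temperature.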
DT40 TDP1 CPT: growth inhibition of DT40 Tdp1-/-;hTDP1 cells with camptothecin (screen for TDP1 inhibitors). chicken DT40 Tdp1-/-;hTDP1 cells + 20 nM CPT, ATP luminescence, 48 h. Potency, µM (doses to about 46.2 µM), for inactives: at the top dose activity change, negative = growth inhibition, actives largely listed as inhibitors. 420,000 tested, 12% active; further: potency means the concentration at half of the fitted maximal effect; on the % scale 0 is the no-effect control and ±100 the full control effect; nearly all actives have a fitted effect of over 55% in size
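Chicken DT40 Tdp1-/- cells complemented with human TDP1, 400 cells/well, exposed to compounds plus 20 nM camptothecin for at least 48 h at 37 C; viability read as ATP content by CellTiter-Glo luminescence.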
TDP1 cell noCPT: qHTS for Inhibitors of human tyrosyl-DNA phosphodiesterase 1 (TDP1): qHTS in cells in absence of CPT. DT40 Tdp1-/- hTDP1 cells, no CPT, ATP luminescence, 48 h. Potency, µM (titrated, usually from 46.2 µM), for inactives: at the highest dose activity change, negative = growth inhibition, hits mostly inhibitors. 420,000 tested, 15% active. AID 686978, 2013; further: potency means the concentration at half of the fitted maximal effect; on the % scale 0 is the no-effect control and ±100 the full control effect; nearly all actives have a fitted effect of over 55% in size
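Chicken DT40 Tdp1-/- cells complemented with human TDP1, screened without camptothecin (DMSO vehicle only), 400 cells/well. Compounds pin-transferred, cells incubated at 37 °C for at least 48 hr. Growth read as ATP-dependent luminescence (CellTiter-Glo, 30 min at RT).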
IL-1B inflam inh: blocks inflammasome-driven IL-1 beta release. activity change, % at 57.5 µM. AID 743279. 360,000 tested, 4.7% active. THP-1 LPS/ATP IL-1B secretion, AlphaLISA, 16 h; active compounds read low; in the data active means activity change below about -50%; inconclusive means mostly about -30% to -49%; further: on the % scale 0 is the no-effect control and ±100 the full control effect
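THP-1 cells pretreated 1 hr with compounds (up to 57.5 uM final), then stimulated with LPS (250 ng/mL final) plus ATP (1.25 mM final); secreted IL-1B measured by AlphaLISA after 16 hr, decreased signal indicating inhibition.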
TGFb SMAD3 inh: blocks TGF-b signaling. HepG2 CAGA-GFP TGF-b/SMAD3 reporter, GFP fluorescence, 18 h; TGF-beta stimulated, 500 pg/mL final. Potency, µM (highest dose often 46.1 µM), inactives show top-dose activity, negative = inhibition, actives largely listed as inhibitors. 410,000 tested, 1.2% active; further: potency means the concentration at half of the fitted maximal effect; on the % scale 0 is the no-effect control and ±100 the full control effect; nearly all actives have a fitted effect of over 65% in size
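Inhibition of TGF-beta-driven CAGA-GFP reporter expression in HEPG2 cells is measured by cellular GFP fluorescence after 18 h stimulation with 500 pg/mL recombinant TGF-beta in 1% FBS medium at 37 degrees C.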
HepG2 viability: HepG2 cytotoxicity, counter-screen for TGF-b inhibitors | AID 588856 | Potency, µM (series often up to 46.1 µM), without a hit: top-dose activity change, negative = cytotoxicity, usual class: cytotoxic | HepG2 CAGA-GFP viability, ATP luminescence, 18 h | 410,000 tested, 0.76% active; further: potency means the concentration at half of the fitted maximal effect
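HepG2 CAGA-GFP cells (1000/well, DMEM with 1% FBS) received compound, then TGF-beta at 500 pg/mL final, and were incubated 18 hours at 37 degrees C. Viability was read by CellTiter-Glo luminescence. Media-only wells were set as complete cell-killing and DMSO as no toxicity.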
* hit, by the source's call; i = inactive; ? = inconclusive; · = no result shown. Unless noted, the call rests on the fitted dose curve; in most records, active means well fitted curve in the direction sought with a large enough effect; inconclusive means small, poorly fitted or top-dose-only effect, or another doubt; inactive means no such curve, though single readings can be large; an effect the other way counts as inactive or inconclusive.

SMILES	TDP1 inh	DT40 TDP1 CPT	TDP1 cell noCPT	IL-1B inflam inh	TGFb SMAD3 inh	HepG2 viability
CC(C)(NC(=O)c1ccccc1)c1nc2ccccc2s1	0.7%	4.2%	-8.8%	31.7	0.6%	-2.4%
COc1ccc(S(=O)(=O)N2CCC3CC2c2cc(-c4ccc5c(c4)OCO5)ccc23)cc1 (stereo not given)	·	?	-29.8%	33.3	-11.5%	-24.4%
Cc1ccc(NC(=O)C(=O)NCC(c2ccc3c(c2)OCO3)N2CCN(C)CC2)c(C)c1 (stereo not given)	3.3%	?	?	·	12.8%	-11.6%
Cc1cc2ccccc2n1CCNC(=O)c1ccc(Br)o1	·	-28.5%	29.1µM*	-25.9	-14.5%	-15.1%
O=C(O)/C=C/C(=O)c1ccc2c(c1)CCc1ccccc1-2	-2.6%	4.11µM*	3.66µM*	-104.5*	?	11.2µM*
Cn1c(Cn2nnc3ccccc32)nnc1SCC(=O)N1c2ccccc2CCc2ccccc21	4.2%	23.1µM*	?	-12.7	?	8.3%
COc1ccc(-c2cn3cccnc3n2)cc1NC(=O)c1ccc(Br)o1	50.1µM*	15.8µM*	?	-54.0*	-17.8%	1.0%
COc1ccc(N2CCN(c3nc4cc(C)ccc4cc3C=O)CC2)cc1	14.2%	?	?	-64.2*	-22.8%	-10.8%
CCOC(=O)C1CCCN(C(=O)c2ccc(OC)c(OC)c2)CC1 (stereo not given)	·	-9.2%	-7.1%	28.3	5.2%	-4.5%
CS(=O)(=O)N(CC(=O)Nc1ccc(Br)cc1F)C1CCCCC1	1.1%	?	9.2µM*	-1.5	0.6%	6.1%
Cc1ccc(NS(=O)(=O)c2cc3c(cc2N(C)C)NC(=O)CC3)cc1C	0.0%	·	·	·	·	·
Cc1ccccc1Oc1nc2ccccn2c(=O)c1/C=C(\C#N)c1nc2ccccc2[nH]1	3.2%	-22.4%	-11.1%	·	·	-27.8%
N#C/C(=C\c1cccc([N+](=O)[O-])c1)c1ccccn1	8.1%	-24.4%	14.6µM*	-88.1*	-3.8%	-20.3%
Cc1noc(/C=C/c2ccccn2)c1[N+](=O)[O-]	5.9%	?	20.6µM*	-50.9*	-1.6%	-27.7%
CC(C)COc1ccc(-c2nn(-c3ccccc3)cc2/C=C2/SC(=S)N(CC(=O)O)C2=O)cc1	·	?	9.2µM*	-8.2	0.4%	7.9%
Cc1c(CCOC(=O)c2cc([N+](=O)[O-])cc([N+](=O)[O-])c2)sc[n+]1CC(=O)c1ccccc1	5.0%	-25.2%	0.0%	7.3	4.4%	-10.4%
CCC[C@@H]1CC2=CC(=O)CC[C@]2(C)[C@H]2CC[C@@]3(C)[C@@H](CC[C@@]34CCC(=O)O4)[C@H]12	11.5%	·	·	·	·	·
Cc1cc(C)nc(-n2nc(C)c3c2NC(=O)CC3c2cc(F)ccc2F)n1 (stereo not given)	2.6%	?	23.1µM*	·	8.0%	-1.7%
CC(=O)/C=C/c1ccc(C)o1	-2.9%	16.4µM*	?	10.8	-0.3%	14.9%
CC1(c2ccc3ccccc3c2)NC(=O)N(CC(=O)N2CCN(c3ccccc3O)CC2)C1=O (stereo not given)	6.5%	?	13µM*	i	?	0.0%
CC12CCC(=O)C=C1CCCC2=O (stereo not given)	·	17.1%	-26.1%	-26.0	34.0%	-1.2%
Cc1ccnc(NC(=O)C2CCCN(c3ncnc4c3nc3n4CCCCC3)C2)c1 (stereo not given)	1.5%	-9.6%	?	23.7	6.1%	0.3%
CCc1nnc2n1N=C(c1ccc(-c3cc(Cl)ccc3Cl)o1)CS2	3.7%	-25.6%	?	0.0	0.0%	-0.4%
COc1cc(C(=O)NNC2=CC(=O)CC(C)(C)C2)cc(OC)c1OC	0.0%	-4.1%	-11.6%	36.6	10.3%	-9.4%
CCC1=NN(C(=O)c2cccnc2)C(O)(C(F)(F)F)C1 (stereo not given)	-5.6%	16.4µM*	?	0.4	2.9%	0.2%
SMILES	TDP1 inh	DT40 TDP1 CPT	TDP1 cell noCPT	IL-1B inflam inh	TGFb SMAD3 inh	HepG2 viability
CCOc1ccc(NC(=O)c2c(NC(=O)CN3CCCC3)sc3c2CCC3)cc1	5.3%	?	11.6µM*	6.8	18.3%	12.3%
COc1cccc(-c2ncc3ccccc3c2COC(=O)c2ccc(C(F)(F)F)cc2)c1	·	?	?	-10.1	-6.5%	-21.7%
CC(NC(=O)c1ccc([N+](=O)[O-])o1)C12CC3CC(CC(C3)C1)C2 (stereo not given)	8.9%	?	?	-136.0*	11.2µM*	-51.2%
COc1ccc(C(=O)Nc2ccc3ccccc3c2)cc1OC	3.5%	1.7%	-14.2%	-21.6	15.4%	-1.3%
Cc1cc(NC(=O)CN2CCN(C/C=C/c3ccccc3)CC2)c([N+](=O)[O-])cc1C	1.9%	?	?	1.3	?	2.8%
O=C(NC(NC(=S)Nc1ccc(F)c([N+](=O)[O-])c1)C(Cl)(Cl)Cl)C(c1ccccc1)c1ccccc1 (stereo not given)	16.7%	·	·	·	·	·
CC(C)NC(=O)CSc1nnc(-c2ccc3ncccc3c2)n1C	·	-2.3%	-12.3%	-11.5	-3.9%	10.8%
Cc1ccc(CC(=O)NCc2ccc(F)cc2)cc1	2.7%	4.11µM*	4.61µM*	0.0	-21.5%	3.2%
CCOC(=O)C1=C(N)Oc2ccc3ccccc3c2C1c1ccc(O)cc1 (stereo not given)	9.9%	?	?	-11.5	?	-88.3%
Cc1cc(C)c2nc(N(Cc3cccnc3)C(=O)c3cccs3)sc2c1	2.6%	?	?	·	0.0%	-14.1%
CC(C)C(NC(=O)c1ccoc1)c1nnc2n1CCN(C(=O)/C=C/c1ccc(F)cc1)CC2 (stereo not given)	·	1.1%	-21.2%	·	·	·
COCC(O)CNc1ccccc1 (stereo not given)	-1.2%	1.4%	-17.7%	0.0	-8.3%	6.2%
CCNc1ncc2nc(-c3ccccc3)c(=O)n(Cc3cccc(OC)c3)c2n1	·	1.8%	1.2%	·	·	·
